Reference: the supplement of paper PMC10849652
Targets with a hit are over-represented here; the source holds about 8,800 in all. About 0.5% of all pairs of compound and target were hits.

How the values were obtained:
Experiment in all cases: log2 fold change, soluble protein after heating vs DMSO (PISA); higher = thermal stabilisation; K562 lysate, 10 uM; active = over 0.2 and 3.5 SD of the protein, either way, in both replicates (recomputed)
erlotinib = compound: C#Cc1cccc(Nc2ncnc3cc(OCCOC)c(OCCOC)cc23)c1 [erlotinib]
In short: (§1)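 To prepare the extract, K562 pellets were dounce-homogenised in PBS pH 7.4 with 1 mM MgCl2, giving crude material at 1 mg/mL protein. This was treated with 10 μM compound for 30 min, then heated in aliquots for 3 min over 48°C-58°C before pooling and addition of NP-40 to 0.5% at 4°C. Centrifugation at 21,000xg for 90 min left soluble protein in the supernatant, which TMTpro 16plex LC-MS/MS quantified with equalised channel sums. Results are log-two fold changes in thermal stability compared with solvent controls, from duplicates.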

[1] = compound: C/C(=N\NC(=O)C1=CC(=CC=C1)S(=O)(=O)N2CCOCC2)/C3=C(C=CC(=C3)Cl)O
In short: as §1

[2] = compound: C1=CC(=CC=C1C2=NC3=C(N2)C=C(C=C3)C(=O)N)OC4=CC=C(C=C4)Cl
In short: as §1

[3] = compound: C1=CC2=C(C=CC(=C2)/C=C\3/C(=O)NC(=NCC4=CC=CS4)S3)N=C1
In short: as §1

[4] = compound: C1=CC2=NC=CN=C2C=C1/C=C/3\C(=O)NC(=O)S3
In short: as §1

[5] = compound: C1=CC=C(C=C1)C2=NC(=C(N2)C3=CC=NC=C3)C4=CC(=C(C=C4)Cl)O
In short: as §1

[6] = compound: C1=CC=C2C(=C1)C3=NNC4=CC=CC(=C43)C2=O
In short: as §1

[7] = compound: C1CCN(C1)C(=O)NC2=CC=CC(=C2)NC3=NC=C(C(=N3)NCCC4=CN=CN4)Br
In short: as §1

[8] = compound: C1CN(CCC1(CC2=CC=C(C=C2)Cl)N)C3=NC=NC4=C3C=CN4
In short: as §1

IRAK-1-4 Inhibitor I = compound: C1COCCN1CCN2C3=CC=CC=C3N=C2NC(=O)C4=CC(=CC=C4)[N+](=O)[O-] [IRAK-1-4 Inhibitor I]
In short: as §1

ibrutinib = compound: C=CC(=O)N1CCC[C@@H](n2nc(-c3ccc(Oc4ccccc4)cc3)c3c(N)ncnc32)C1 [ibrutinib]
In short: as §1

[9] = compound: CC(=O)c1cnc2ccc(-c3cc(Cl)c(O)c(Cl)c3)nc2c1N[C@H]1CC[C@H](CN(C)C)CC1
In short: as §1

ralimetinib = compound: CC(C)(C)Cn1c(N)nc2ccc(-c3[nH]c(C(C)(C)C)nc3-c3ccc(F)cc3)nc21 [ralimetinib]
In short: as §1

[10] = compound: CC(C)(O)CC(=O)NCCn1ccc2ncnc(Nc3ccc(Oc4cccc(C(F)(F)F)c4)c(Cl)c3)c21
In short: as §1

[11] = compound: CC(C)C1=C2N=C(C=C(N2N=C1)NCC3=CC=CC=C3)NCCCCCCN
In short: as §1

[12] = compound: CC1=C(C(CC(=O)N1)C2=CC=C(C=C2)C(F)(F)F)C(=O)NC3=C(C=C4C(=C3)C=NN4)F
In short: as §1

[13] = compound: CC1=C(C2=C(C=C1)C(=O)C3=CC=CC=C3N2CCCN)C
In short: as §1

[14] = compound: CC1=C(C=C(C=C1)NC(=O)C2=CC(=CC=C2)C(C)(C)C#N)NC3=CC4=C(C=C3)N=CN(C4=O)C
In short: as §1

[15] = compound: CC1=C(C=C(C=C1)NC(=O)C2=CC(=CC=C2)N(C)C)NC(=O)C3=CC=C(C=C3)O
In short: as §1

[16] = compound: CC1=CC=C(C=C1)SC2=C3C=C(SC3=CN=C2)C(=O)N
In short: as §1

Measured: log2 fold change

CCPG1 isoform 5 (UniProt Q9ULG6)
Sequence of UniProt Q9ULG6 (Q9ULG6 whole entry, looked up): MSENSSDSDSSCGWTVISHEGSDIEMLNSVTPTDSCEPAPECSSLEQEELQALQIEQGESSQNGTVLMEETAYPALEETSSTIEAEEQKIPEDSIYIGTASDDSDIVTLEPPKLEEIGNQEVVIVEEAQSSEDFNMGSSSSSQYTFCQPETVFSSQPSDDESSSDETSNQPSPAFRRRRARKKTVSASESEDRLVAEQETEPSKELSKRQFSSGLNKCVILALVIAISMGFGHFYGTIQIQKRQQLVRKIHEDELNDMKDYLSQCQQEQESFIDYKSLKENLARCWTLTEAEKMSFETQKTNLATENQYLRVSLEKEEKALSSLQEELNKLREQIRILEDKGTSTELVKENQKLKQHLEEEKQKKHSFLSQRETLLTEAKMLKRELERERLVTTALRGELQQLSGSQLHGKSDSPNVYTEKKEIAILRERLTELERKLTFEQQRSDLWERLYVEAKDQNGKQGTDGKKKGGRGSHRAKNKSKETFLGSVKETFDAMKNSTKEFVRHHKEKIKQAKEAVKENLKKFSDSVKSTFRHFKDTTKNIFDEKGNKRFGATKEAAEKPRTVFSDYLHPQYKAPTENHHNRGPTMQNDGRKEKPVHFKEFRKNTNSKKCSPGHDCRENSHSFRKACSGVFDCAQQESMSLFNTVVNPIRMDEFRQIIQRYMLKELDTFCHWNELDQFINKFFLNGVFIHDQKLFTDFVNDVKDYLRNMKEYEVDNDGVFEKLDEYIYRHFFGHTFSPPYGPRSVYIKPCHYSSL
inactive: erlotinib -0.014 | [1] 0.08 | [2] 0.082 | [3] 0.017 | [4] 0.024 | [5] 0.067 | [6] -0.119 | [7] 0.019 | [8] 0.053 | IRAK-1-4 Inhibitor I -0.03 | ibrutinib 0.021 | [9] -0.014 | ralimetinib 0.08 | [10] 0.013 | [11] 0.014 | [12] -0.004 | [13] -0.058 | [14] -0.026 | [15] -0.029 | [16] -0.102

ATR (UniProt Q13535)
inactive: erlotinib -0.025 | [1] -0.012 | [2] -0.055 | [3] 0.336 | [4] 0.255 | [5] 0.125 | [6] 0.071 | [7] -0.005 | [8] 0.125 | IRAK-1-4 Inhibitor I -0.025 | ibrutinib 0.06 | [9] 0.319 | ralimetinib 0 | [10] -0.037 | [11] 0.016 | [12] -0.015 | [13] -0.031 | [14] 0.032 | [15] 0.039 | [16] -0.053

ATG4A (UniProt Q8WYN0)
Sequence of UniProt Q8WYN0 (Q8WYN0 whole entry, looked up): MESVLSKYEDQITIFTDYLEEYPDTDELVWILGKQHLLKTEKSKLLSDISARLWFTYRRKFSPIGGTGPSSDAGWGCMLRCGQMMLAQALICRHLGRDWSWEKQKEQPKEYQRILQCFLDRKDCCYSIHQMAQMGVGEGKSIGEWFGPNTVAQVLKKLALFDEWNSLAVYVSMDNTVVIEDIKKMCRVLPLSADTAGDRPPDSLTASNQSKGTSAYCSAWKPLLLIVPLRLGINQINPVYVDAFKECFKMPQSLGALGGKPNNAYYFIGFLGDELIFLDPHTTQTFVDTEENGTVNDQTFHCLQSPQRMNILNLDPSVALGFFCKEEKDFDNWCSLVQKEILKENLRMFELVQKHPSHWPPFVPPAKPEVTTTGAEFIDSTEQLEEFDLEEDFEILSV
inactive: erlotinib 0.031 | [1] -0.087 | [2] -0.055 | [3] -0.01 | [4] 0.007 | [5] 0.01 | [6] -0.023 | [7] -0.015 | [8] 0.038 | IRAK-1-4 Inhibitor I -0.001 | ibrutinib 0.032 | [9] -0.006 | ralimetinib 0.011 | [10] -0.051 | [11] -0.055 | [12] -0.006 | [13] -0.004 | [14] 0.053 | [15] 0.021 | [16] -0.014

CDK11B (UniProt P21127)
Sequence of UniProt P21127 (P21127 whole entry, looked up): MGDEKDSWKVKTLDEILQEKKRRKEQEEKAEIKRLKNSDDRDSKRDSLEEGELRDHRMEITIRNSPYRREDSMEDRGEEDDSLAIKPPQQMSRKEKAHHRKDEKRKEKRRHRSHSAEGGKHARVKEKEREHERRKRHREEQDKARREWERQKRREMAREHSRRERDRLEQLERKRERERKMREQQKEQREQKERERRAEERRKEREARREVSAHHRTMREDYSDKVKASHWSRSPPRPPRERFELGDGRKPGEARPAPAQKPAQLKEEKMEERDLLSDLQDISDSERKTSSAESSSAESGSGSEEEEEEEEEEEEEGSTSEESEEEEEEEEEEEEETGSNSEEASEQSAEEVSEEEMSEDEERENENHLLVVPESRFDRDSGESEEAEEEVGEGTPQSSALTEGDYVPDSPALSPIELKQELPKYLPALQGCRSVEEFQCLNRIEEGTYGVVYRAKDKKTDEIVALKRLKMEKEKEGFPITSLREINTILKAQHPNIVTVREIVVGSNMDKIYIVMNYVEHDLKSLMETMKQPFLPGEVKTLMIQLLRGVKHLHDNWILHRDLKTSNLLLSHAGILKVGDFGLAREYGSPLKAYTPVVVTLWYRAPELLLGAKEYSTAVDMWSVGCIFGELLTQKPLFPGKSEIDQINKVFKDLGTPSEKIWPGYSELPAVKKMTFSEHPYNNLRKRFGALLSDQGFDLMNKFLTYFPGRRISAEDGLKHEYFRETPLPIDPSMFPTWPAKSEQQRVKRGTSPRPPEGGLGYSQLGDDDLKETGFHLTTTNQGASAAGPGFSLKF
inactive: erlotinib 0.01 | [1] 0.025 | [2] -0.029 | [3] 0.008 | [4] -0.018 | [5] 0.017 | [6] -0.049 | [7] -0.016 | [8] -0.003 | IRAK-1-4 Inhibitor I -0.021 | ibrutinib -0.008 | ralimetinib 0.028 | [10] 0.034 | [11] 0.01 | [12] -0.027 | [13] -0.011 | [14] 0 | [15] 0.01 | [16] 0.003
active: [9] 0.438

C18orf25 (UniProt Q96B23)
active: [10] -0.276
inactive: erlotinib -0.025 | [1] -0.315 | [2] -0.086 | [3] 0.015 | [4] 0.001 | [5] 0.003 | [6] 0.004 | [7] 0.005 | [8] 0.029 | IRAK-1-4 Inhibitor I 0.114 | ibrutinib 0.114 | [9] 0.026 | ralimetinib 0 | [11] -0.038 | [12] 0.073 | [13] -0.008 | [14] 0.04 | [15] -0.091 | [16] -0.065

CDC42EP4 (UniProt Q9H3Q1)
Sequence of UniProt Q9H3Q1 (Q9H3Q1 whole entry, looked up): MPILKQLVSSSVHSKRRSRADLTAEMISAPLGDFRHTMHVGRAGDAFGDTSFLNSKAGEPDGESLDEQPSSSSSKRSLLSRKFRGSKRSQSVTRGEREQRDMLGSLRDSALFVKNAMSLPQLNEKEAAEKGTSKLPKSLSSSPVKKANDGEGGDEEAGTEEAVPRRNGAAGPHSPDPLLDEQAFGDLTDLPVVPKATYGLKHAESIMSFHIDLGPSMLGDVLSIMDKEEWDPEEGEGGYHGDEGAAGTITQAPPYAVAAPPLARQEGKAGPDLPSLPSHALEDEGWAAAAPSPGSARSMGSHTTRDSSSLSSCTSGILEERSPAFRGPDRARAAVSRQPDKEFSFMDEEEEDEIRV
inactive: erlotinib 0.025 | [1] -0.053 | [2] -0.005 | [3] 0.017 | [4] -0.109 | [5] 0.007 | [6] 0.044 | [7] -0.069 | [8] 0.054 | IRAK-1-4 Inhibitor I -0.055 | ibrutinib 0.07 | [9] -0.014 | ralimetinib 0.034 | [10] -0.006 | [11] 0.01 | [12] 0.024 | [13] 0.026 | [14] 0.155 | [15] -0.018 | [16] -0.035

CBFA2T3 (UniProt O75081)
Sequence of UniProt O75081 (O75081 whole entry, looked up): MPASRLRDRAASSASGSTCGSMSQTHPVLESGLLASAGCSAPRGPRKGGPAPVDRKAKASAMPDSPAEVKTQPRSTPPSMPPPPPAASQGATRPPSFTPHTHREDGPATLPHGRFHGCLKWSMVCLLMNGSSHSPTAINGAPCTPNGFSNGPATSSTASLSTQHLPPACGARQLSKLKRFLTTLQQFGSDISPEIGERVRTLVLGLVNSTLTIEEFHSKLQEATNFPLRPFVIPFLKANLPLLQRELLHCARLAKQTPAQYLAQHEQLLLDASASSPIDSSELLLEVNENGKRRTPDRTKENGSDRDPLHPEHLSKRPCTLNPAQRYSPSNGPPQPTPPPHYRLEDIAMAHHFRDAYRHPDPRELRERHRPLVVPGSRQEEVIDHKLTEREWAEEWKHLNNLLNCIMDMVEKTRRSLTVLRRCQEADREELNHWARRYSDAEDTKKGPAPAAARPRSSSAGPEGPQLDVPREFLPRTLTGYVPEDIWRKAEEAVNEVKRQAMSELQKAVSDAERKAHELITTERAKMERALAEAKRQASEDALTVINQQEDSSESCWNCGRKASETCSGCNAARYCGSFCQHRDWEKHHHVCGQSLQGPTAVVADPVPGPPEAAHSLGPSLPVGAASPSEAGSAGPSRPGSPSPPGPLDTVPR
inactive: erlotinib -0.012 | [1] -0.01 | [2] -0.002 | [3] -0.006 | [4] 0.016 | [5] 0.004 | [6] -0.01 | [7] -0.043 | [8] -0.093 | IRAK-1-4 Inhibitor I -0.027 | ibrutinib 0.005 | [9] 0.016 | ralimetinib 0.019 | [10] -0.005 | [11] -0.013 | [12] -0.001 | [13] 0.003 | [14] -0.016 | [15] 0.022 | [16] -0.005

BCL2L12 (UniProt Q9HB09)
inactive: erlotinib 0.055 | [1] -0.067 | [2] -0.01 | [3] -0.056 | [4] 0.119 | [5] -0.111 | [6] 0.144 | [7] 0.162 | [8] 0.015 | IRAK-1-4 Inhibitor I 0.002 | ibrutinib -0.26 | [9] -0.084 | ralimetinib 0.073 | [10] -0.024 | [11] 0.057 | [12] 0 | [13] -0.021 | [14] 0.028 | [15] -0.024 | [16] 0.099

C5orf51 (UniProt A6NDU8)
Sequence of UniProt A6NDU8 (A6NDU8 whole entry, looked up): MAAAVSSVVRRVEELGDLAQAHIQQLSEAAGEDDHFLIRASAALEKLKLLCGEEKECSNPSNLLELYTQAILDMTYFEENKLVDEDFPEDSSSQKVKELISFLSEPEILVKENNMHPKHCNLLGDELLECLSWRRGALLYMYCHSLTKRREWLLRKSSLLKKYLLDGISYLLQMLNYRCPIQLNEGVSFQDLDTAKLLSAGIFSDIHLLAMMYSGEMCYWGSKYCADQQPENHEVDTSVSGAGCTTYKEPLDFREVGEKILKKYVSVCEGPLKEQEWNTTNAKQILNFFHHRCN
inactive: erlotinib 0.024 | [1] 0.004 | [2] -0.008 | [3] -0.026 | [4] 0.04 | [5] 0.007 | [6] -0.038 | [7] -0.027 | [8] 0.055 | IRAK-1-4 Inhibitor I -0.025 | ibrutinib 0.052 | [9] -0.008 | ralimetinib 0.001 | [10] -0.027 | [11] 0.014 | [12] -0.005 | [13] 0.004 | [14] 0.042 | [15] 0.042 | [16] -0.001

BSDC1 (UniProt Q9NW68)
Sequence of UniProt Q9NW68 (Q9NW68 whole entry, looked up): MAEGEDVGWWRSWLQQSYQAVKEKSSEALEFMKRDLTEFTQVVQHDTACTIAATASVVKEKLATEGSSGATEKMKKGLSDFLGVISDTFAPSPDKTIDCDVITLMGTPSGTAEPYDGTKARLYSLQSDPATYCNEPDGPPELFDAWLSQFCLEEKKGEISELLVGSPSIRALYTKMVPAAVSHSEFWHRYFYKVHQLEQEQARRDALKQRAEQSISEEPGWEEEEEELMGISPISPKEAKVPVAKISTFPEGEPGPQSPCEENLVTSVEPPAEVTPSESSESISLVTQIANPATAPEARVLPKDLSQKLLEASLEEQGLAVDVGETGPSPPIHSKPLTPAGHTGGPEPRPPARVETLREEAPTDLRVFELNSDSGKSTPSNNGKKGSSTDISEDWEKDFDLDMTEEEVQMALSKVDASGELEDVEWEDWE
inactive: erlotinib -0.002 | [1] 0.01 | [2] -0.039 | [3] 0.046 | [4] -0.025 | [5] -0.024 | [6] 0.036 | [7] -0.029 | [8] 0 | IRAK-1-4 Inhibitor I 0.059 | ibrutinib 0.048 | [9] 0.008 | ralimetinib -0.004 | [10] -0.023 | [11] 0.062 | [12] 0.038 | [13] 0.01 | [14] 0.022 | [15] -0.047 | [16] 0.011

CDK1 (UniProt P06493)
active: [9] 0.433
inactive: erlotinib -0.038 | [1] 0.046 | [2] -0.019 | [3] -0.031 | [4] -0.002 | [5] -0.01 | [6] -0.051 | [7] -0.007 | [8] -0.002 | IRAK-1-4 Inhibitor I -0.017 | ibrutinib -0.071 | ralimetinib 0.018 | [10] -0.037 | [11] -0.026 | [12] -0.029 | [13] 0.01 | [14] 0.033 | [15] 0.011 | [16] 0

CAD (UniProt P27708)
inactive: erlotinib 0.013 | [1] 0.003 | [2] -0.015 | [3] 0.032 | [4] 0.013 | [5] -0.006 | [6] -0.008 | [7] -0.002 | [8] 0.011 | IRAK-1-4 Inhibitor I -0.004 | ibrutinib -0.009 | [9] -0.016 | ralimetinib 0.03 | [10] -0.002 | [11] 0.005 | [12] -0.005 | [13] 0.026 | [14] 0.009 | [15] 0.009 | [16] 0.018

ATRIP (UniProt Q8WXE1)
inactive: erlotinib -0.009 | [1] 0.032 | [2] -0.023 | [3] 0.227 | [4] 0.046 | [5] 0.064 | [6] 0.266 | [7] -0.059 | [8] -0.057 | IRAK-1-4 Inhibitor I 0.015 | ibrutinib 0.019 | [9] 0.129 | ralimetinib -0.007 | [10] -0.014 | [11] -0.048 | [12] 0.063 | [13] 0.005 | [14] -0.008 | [15] -0.008 | [16] -0.019

ATAD3B (UniProt Q5T9A4)
Sequence of UniProt Q5T9A4 (Q5T9A4 whole entry, looked up): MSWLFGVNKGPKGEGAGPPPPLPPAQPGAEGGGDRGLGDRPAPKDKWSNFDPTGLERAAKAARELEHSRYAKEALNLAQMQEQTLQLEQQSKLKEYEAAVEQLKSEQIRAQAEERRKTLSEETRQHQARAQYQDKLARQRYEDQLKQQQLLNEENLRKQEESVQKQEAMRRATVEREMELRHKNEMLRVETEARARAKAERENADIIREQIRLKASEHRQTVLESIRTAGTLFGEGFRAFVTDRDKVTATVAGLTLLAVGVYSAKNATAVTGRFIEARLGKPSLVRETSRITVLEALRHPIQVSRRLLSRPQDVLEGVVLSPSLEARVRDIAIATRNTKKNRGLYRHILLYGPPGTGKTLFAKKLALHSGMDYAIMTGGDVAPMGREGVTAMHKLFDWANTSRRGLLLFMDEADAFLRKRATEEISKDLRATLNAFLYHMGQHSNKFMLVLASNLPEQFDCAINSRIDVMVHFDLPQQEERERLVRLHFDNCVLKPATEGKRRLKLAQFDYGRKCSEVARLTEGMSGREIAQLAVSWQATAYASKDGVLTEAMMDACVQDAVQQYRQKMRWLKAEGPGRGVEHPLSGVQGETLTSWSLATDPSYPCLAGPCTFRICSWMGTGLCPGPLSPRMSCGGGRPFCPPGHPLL
inactive: erlotinib -0.016 | [1] 0.031 | [2] -0.111 | [3] 0.029 | [4] 0.019 | [5] -0.017 | [6] 0.096 | [7] 0.018 | [8] -0.009 | IRAK-1-4 Inhibitor I 0.032 | ibrutinib -0.054 | [9] 0.018 | ralimetinib -0.027 | [10] -0.069 | [11] -0.012 | [12] -0.026 | [13] -0.028 | [14] -0.03 | [15] 0.045 | [16] 0.015

CDAN1 (UniProt Q8IWY9)
inactive: erlotinib 0.006 | [1] -0.01 | [2] 0.048 | [3] -0.025 | [4] -0.012 | [5] -0.04 | [6] -0.063 | [7] -0.001 | [8] 0 | IRAK-1-4 Inhibitor I 0.003 | ibrutinib 0.035 | [9] -0.004 | ralimetinib 0 | [10] -0.029 | [11] -0.02 | [12] -0.001 | [13] -0.023 | [14] 0.035 | [15] 0.056 | [16] -0.008

CCNK isoform 4 (UniProt O75909)
Sequence of UniProt O75909 (O75909 whole entry, looked up): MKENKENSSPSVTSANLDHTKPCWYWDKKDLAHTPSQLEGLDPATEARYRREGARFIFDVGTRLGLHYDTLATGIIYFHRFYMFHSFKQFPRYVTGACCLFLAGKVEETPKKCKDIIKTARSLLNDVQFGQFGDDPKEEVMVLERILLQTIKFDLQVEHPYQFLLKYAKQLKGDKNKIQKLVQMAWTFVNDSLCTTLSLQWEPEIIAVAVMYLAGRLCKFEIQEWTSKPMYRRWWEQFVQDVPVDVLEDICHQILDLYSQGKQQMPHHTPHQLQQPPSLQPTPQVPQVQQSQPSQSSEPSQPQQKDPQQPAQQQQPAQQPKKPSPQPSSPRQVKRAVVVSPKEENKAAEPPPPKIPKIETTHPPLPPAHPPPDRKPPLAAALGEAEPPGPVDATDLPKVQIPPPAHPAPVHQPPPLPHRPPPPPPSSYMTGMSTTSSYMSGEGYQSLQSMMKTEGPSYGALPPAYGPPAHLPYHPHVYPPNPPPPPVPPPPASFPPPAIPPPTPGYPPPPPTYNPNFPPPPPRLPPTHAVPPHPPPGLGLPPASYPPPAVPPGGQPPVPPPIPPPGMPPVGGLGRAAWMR
inactive: erlotinib -0.018 | [1] -0.022 | [2] -0.012 | [3] -0.016 | [4] -0.062 | [5] -0.039 | [6] -0.001 | [7] 0.01 | [8] 0.002 | IRAK-1-4 Inhibitor I -0.021 | ibrutinib 0.09 | [9] 0.007 | ralimetinib 0.042 | [10] -0.01 | [11] 0.012 | [12] 0.015 | [13] -0.017 | [14] 0.024 | [15] -0.037 | [16] -0.007
